From PubChem BioAssay (EPA / NIEHS) come the findings set out here.

Several values for one entry are separate records, joined by “and”; a condition that tells them apart may be missing. Equal values may be shown once. Inconclusive results are not listed. Some compounds were tested as several samples or in several runs, with calls that do not always agree. Activity calls are given as the source filed them. Rule for the calls, unless noted: active = hit-call score of the fitted dose curve at least 0.9, where 1 is the maximum; inactive = score below 0.9.

In assay [1] the target is Paired box protein Pax-6 (Homo sapiens) (UniProt P26367). Nature of the assay: ATG_Pax6_CIS: Attagene CIS-FACTORIAL HepG2 Assay for human Paired Box 6 (PAX6) (AID 2282956). The conditions noted are these: HepG2 CIS-FACTORIAL PAX6 reporter transcription, RNA readout; actives raise or lower the signal. In a few lines: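 HepG2 cells transiently transfected with cis-promoter-driven multiplexed reporter units sensing endogenous transcription factor activity; 24 h chemical exposure. Reporter mRNA quantified by RT-PCR, 6-FAM labelling, HpaI digestion and capillary electrophoresis; bidirectional fit versus DMSO baseline.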
Paired box protein Pax-6 (Homo sapiens), sequence (P26367 whole entry, looked up): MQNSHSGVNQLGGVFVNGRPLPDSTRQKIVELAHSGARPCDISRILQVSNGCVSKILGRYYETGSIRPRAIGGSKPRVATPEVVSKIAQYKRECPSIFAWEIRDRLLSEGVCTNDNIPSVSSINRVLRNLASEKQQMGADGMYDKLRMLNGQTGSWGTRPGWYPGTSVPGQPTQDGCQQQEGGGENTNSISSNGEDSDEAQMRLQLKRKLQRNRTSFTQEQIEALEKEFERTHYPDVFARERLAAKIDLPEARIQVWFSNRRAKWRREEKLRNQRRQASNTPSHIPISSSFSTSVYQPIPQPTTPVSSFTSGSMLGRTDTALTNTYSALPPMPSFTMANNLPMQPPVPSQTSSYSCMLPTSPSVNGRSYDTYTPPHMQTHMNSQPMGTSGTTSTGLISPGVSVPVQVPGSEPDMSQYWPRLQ

A short description of assay [2]: ATG_PXRE_CIS: Attagene CIS-FACTORIAL HepG2 Assay for human Pregnane X Receptor Element (PXRE) (AID 2282957). The conditions noted are these: HepG2 Attagene CIS-FACTORIAL PXRE reporter, mRNA; actives raise or lower the signal. In outline: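 Cis-element reporter mRNA in human hepatoma HepG2 cells is measured 24 h post-dosing by RT-PCR, primer-extension labeling and capillary electrophoresis; gain or loss of signal is fitted relative to DMSO.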

A short description of assay [3]: ATG_RORE_CIS: Attagene CIS-FACTORIAL HepG2 Assay for human RAR-related Orphan Receptor Element (RORE) (AID 2282959). The conditions noted are these: HepG2 Attagene cis-factorial RORE reporter, mRNA; actives raise or lower the signal. In a few lines: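 Fluorescence intensity of reporter-specific cDNA fragments, separated by capillary electrophoresis, gives the signal. Source: HepG2 liver cells transiently transfected with cis-element reporters and exposed 24 h; DMSO-normalized bidirectional fit.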

Assay [4] is described as follows: ATG_Sox_CIS: Attagene CIS-FACTORIAL HepG2 Assay for human SRY-box transcription factor (SOX) (AID 2282960). The conditions noted are these: HepG2 Attagene cis-factorial SOX reporter, mRNA; actives raise or lower the signal. In a few lines:
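After 24 h of chemical treatment, transfected HepG2 reporter cells are lysed for total RNA. Transcript levels come from RT-PCR with labelled primer extension and capillary electrophoresis, analysed bidirectionally versus DMSO.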

The target in assay [5] is Transcription factor Sp1 (Homo sapiens) (UniProt P08047). Nature of the assay: ATG_Sp1_CIS: Attagene CIS-FACTORIAL HepG2 Assay for human Specificity Protein 1 (Sp1) (AID 2282961). The conditions noted are these: HepG2 Sp1 cis-reporter transcription, actives raise or lower the signal. In a few lines: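 Sp1-driven reporter mRNA, read as capillary electrophoresis fluorescence after RT-PCR, in transiently transfected HepG2 cells dosed for 24 h; signal change in either direction relative to DMSO.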
Transcription factor Sp1 (Homo sapiens), sequence (P08047 whole entry, looked up): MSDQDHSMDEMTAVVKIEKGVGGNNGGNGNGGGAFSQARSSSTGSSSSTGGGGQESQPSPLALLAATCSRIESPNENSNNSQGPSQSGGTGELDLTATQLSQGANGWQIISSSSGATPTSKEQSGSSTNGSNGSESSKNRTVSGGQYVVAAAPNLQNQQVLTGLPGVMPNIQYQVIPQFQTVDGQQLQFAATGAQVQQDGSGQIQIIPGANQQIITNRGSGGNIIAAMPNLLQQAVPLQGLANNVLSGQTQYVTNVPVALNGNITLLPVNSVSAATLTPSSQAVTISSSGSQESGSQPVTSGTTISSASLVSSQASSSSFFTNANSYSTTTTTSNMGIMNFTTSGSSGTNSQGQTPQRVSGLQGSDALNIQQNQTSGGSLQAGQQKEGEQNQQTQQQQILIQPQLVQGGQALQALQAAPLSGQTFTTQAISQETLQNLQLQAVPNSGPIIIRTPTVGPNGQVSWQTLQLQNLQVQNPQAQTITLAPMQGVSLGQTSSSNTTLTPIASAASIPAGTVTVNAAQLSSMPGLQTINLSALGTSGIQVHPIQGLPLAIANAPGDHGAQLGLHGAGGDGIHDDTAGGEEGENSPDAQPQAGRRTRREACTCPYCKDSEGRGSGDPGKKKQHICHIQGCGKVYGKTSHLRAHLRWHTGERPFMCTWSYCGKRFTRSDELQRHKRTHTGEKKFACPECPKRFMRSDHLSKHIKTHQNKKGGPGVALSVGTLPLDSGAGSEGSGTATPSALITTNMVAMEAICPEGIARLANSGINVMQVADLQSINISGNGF

Assay [6] can be described thus: ATG_SREBP_CIS: Attagene CIS-FACTORIAL HepG2 Assay for human Sterol Regulatory Element Binding (SREBP) (AID 2282962). The conditions noted are these: HepG2 Attagene cis-factorial SREBP reporter, mRNA; actives raise or lower the signal. In a few lines: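 HepG2 cells transiently transfected with multiplexed cis-promoter reporter units sensing endogenous transcription factors; reporter mRNA measured 24 h after dosing by RT-PCR, 6-FAM labeling, HpaI digestion and capillary electrophoresis. Bidirectional fit versus DMSO.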

Assay [7] deals with Signal transducer and activator of transcription 3 (Homo sapiens) (UniProt P40763). In words: ATG_STAT3_CIS: Attagene CIS-FACTORIAL HepG2 Assay for human Signal Transducer and Activator of Transcription 3 (STAT3) (AID 2282963). The conditions noted are these: HepG2, Attagene cis-factorial STAT3 reporter transcription; actives raise or lower the signal. In a few lines: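 Endogenous STAT3-responsive cis-element activity was read in transiently transfected HepG2 cells after 24 h treatment. Reporter transcripts were quantified via RT-PCR and capillary electrophoresis, with DMSO as negative control and bidirectional curve fitting.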
Signal transducer and activator of transcription 3 (Homo sapiens), sequence (P40763 whole entry, looked up): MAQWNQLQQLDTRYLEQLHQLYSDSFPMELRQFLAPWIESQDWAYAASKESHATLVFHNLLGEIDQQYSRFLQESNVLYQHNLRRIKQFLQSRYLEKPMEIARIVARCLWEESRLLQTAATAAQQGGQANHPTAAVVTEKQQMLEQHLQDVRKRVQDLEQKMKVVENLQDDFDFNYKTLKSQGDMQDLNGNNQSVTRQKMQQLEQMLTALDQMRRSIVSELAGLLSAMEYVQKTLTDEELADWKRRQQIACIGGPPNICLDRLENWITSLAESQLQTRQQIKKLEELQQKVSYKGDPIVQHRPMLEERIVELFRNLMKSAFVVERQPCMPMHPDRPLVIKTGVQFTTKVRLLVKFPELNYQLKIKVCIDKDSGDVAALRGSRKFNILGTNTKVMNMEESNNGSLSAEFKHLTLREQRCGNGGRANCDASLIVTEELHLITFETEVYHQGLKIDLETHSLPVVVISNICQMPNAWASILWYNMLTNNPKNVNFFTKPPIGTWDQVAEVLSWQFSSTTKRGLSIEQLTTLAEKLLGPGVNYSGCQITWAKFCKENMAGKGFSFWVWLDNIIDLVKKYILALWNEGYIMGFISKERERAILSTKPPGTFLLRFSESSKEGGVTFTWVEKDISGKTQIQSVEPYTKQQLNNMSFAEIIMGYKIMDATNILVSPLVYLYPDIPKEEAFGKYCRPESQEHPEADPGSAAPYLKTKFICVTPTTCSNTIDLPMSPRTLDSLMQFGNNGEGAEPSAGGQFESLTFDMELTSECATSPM

The nature of assay [8]: ATG_TCF_b_cat_CIS: Attagene CIS-FACTORIAL HepG2 Assay for human T-Cell-Factor with beta-catenin (TCF/b-cat) (AID 2282965). The conditions noted are these: HepG2 TCF/beta-catenin cis-reporter transcription, actives raise or lower the signal. In a few lines:
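Endogenous transcription factor activity is captured through cis-promoter reporter constructs transiently introduced into human HepG2 liver cells. Induced reporter mRNA is measured after 24 h and fitted bidirectionally relative to DMSO.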

Assay [9] can be described thus: ATG_TAL_CIS: Attagene CIS-FACTORIAL HepG2 Assay for human TAL Basal Promoter (AID 2282966).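 Note: background control endpoint measuring basal TAL promoter reporter mRNA not a specific factor.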 The conditions noted are these: HepG2 Attagene cis-factorial TAL promoter reporter; actives raise or lower the signal. In a few lines: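 In this cell-based multiplex, HepG2 liver cells bearing cis-promoter reporter constructs are dosed for 24 hours. Total RNA is reverse-transcribed and amplified, labelled fragments are sized by capillary electrophoresis, and signal changes are fitted bidirectionally versus DMSO.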

Assay [10] is described as follows: ATG_TGFb_CIS: Attagene CIS-FACTORIAL HepG2 Assay for human Transforming Growth Factor (TGF) (AID 2282967). The conditions noted are these: HepG2 Attagene CIS TGFb reporter, mRNA transcription; actives raise or lower the signal. In outline: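 Transcript-level reporter readout: HepG2 transfectants, 24 h exposure, RNA to cDNA, reporter-specific PCR, fluorescent primer extension, capillary sizing against ROX standards. Gain- or loss-of-signal relative to DMSO.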

A short description of assay [11]: ATG_VDRE_CIS: Attagene CIS-FACTORIAL HepG2 Assay for human Vitamin D Receptor Element (VDRE) (AID 2282968). The conditions noted are these: HepG2 VDRE cis-reporter transcription, actives raise or lower the signal. In a few lines:
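Reporter mRNA induction, quantified by capillary electrophoresis of fluorescently labelled RT-PCR products, was read 24 h after dosing HepG2 cells carrying transiently transfected cis-regulated reporter units; gain or loss relative to DMSO.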

For assay [12], the target named is Nuclear receptor subfamily 1 group I member 3 (Homo sapiens) (UniProt Q14994). In words: ATG_CAR_TRANS: Attagene TRANS-FACTORIAL HepG2 Assay for human Constitutive Androstane Receptor (CAR) (AID 2282969; active = hit-call score of the fitted dose curve at least 0.9, where 1 is the maximum;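 note: activators raise reporter mRNA above DMSO so AC50 marks induction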). The conditions noted are these: HepG2 Attagene TRANS-FACTORIAL CAR reporter. In outline:
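Readout is reporter mRNA induction, quantified by fluorescent primer extension and capillary electrophoresis after RT-PCR. Cells were HepG2 transiently carrying chimeric NR-Gal4 constructs with GAL4-UAS reporters, treated for 24 h; activity scored upward from DMSO.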

The target in assay [13] is Estrogen receptor (Homo sapiens) (UniProt P03372). In words: ATG_ERa_TRANS: Attagene TRANS-FACTORIAL HepG2 Assay for human Estrogen Receptor alpha (ERa) (AID 2282970; active = hit-call score of the fitted dose curve at least 0.9, where 1 is the maximum). The conditions noted are these: HepG2 Attagene TRANS ERa GAL4 reporter, mRNA. In a few lines:
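After 24 h of compound treatment, RNA from HepG2 cells bearing transfected GAL4-UAS reporter constructs is converted to cDNA, amplified and fluorescently labelled. Capillary electrophoresis resolves the ERa-linked reporter; DMSO serves as negative control.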

In assay [14] the target is X-box-binding protein 1 (Homo sapiens) (UniProt P17861). Nature of the assay: ATG_Xbp1_CIS: Attagene CIS-FACTORIAL HepG2 Assay for human X-box Binding Protein 1 (XBP1) (AID 2282972). The conditions noted are these: HepG2 XBP1 cis-element reporter, Attagene multiplex; actives raise or lower the signal. In a few lines: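 HepG2 cells transiently transfected with multiple cis-element reporter units report endogenous TF activity; 24 h exposure, then reporter mRNA measured by RT-PCR, 6-FAM labelling, HpaI digestion and capillary electrophoresis. Bidirectional fitting versus DMSO.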
X-box-binding protein 1 (Homo sapiens), sequence (P17861 whole entry, looked up): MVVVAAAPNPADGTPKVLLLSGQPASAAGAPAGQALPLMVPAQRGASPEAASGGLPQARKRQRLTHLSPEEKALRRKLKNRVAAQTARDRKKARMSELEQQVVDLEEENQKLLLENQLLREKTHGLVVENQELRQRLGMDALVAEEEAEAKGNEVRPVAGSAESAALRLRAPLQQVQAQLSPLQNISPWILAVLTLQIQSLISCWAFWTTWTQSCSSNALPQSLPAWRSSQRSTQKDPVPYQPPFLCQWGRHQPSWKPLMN

In assay [15] the target is Steroid hormone receptor ERR1 (Homo sapiens) (UniProt P11474). In words: ATG_ERRa_TRANS: Attagene TRANS-FACTORIAL HepG2 Assay for human Estrogen-Related Receptor alpha (ERRa) (AID 2282971; active = hit-call score of the fitted dose curve at least 0.9, where 1 is the maximum). The conditions noted are these: HepG2 Attagene TRANS reporter, ERRa transactivation. In a few lines:
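Transfected HepG2, 24 h dosing, ERRa-Gal4 chimera driving GAL4-UAS reporter. Readout: reporter mRNA via RT-PCR plus capillary electrophoresis (fluorescence). Positive direction vs DMSO control.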

The target in assay [16] is Androgen receptor (Homo sapiens) (UniProt P10275). In words: ATG_AR_TRANS: Attagene TRANS-FACTORIAL HepG2 Assay for human Androgen Receptor (AR) (AID 2282973; active = hit-call score of the fitted dose curve at least 0.9, where 1 is the maximum). The conditions noted are these: HepG2 Attagene TRANS-FACTORIAL AR reporter transcription. In a few lines: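 Readout is reporter transcript abundance, quantified by fluorescent RT-PCR products separated on capillary electrophoresis. Human HepG2 liver cells carried transiently transfected NR-Gal4 chimera plus GAL4-UAS reporter constructs and were dosed for 24 h; activity scored upward versus DMSO.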
Androgen receptor (Homo sapiens), sequence (P10275 whole entry, looked up, the tested form may be a part): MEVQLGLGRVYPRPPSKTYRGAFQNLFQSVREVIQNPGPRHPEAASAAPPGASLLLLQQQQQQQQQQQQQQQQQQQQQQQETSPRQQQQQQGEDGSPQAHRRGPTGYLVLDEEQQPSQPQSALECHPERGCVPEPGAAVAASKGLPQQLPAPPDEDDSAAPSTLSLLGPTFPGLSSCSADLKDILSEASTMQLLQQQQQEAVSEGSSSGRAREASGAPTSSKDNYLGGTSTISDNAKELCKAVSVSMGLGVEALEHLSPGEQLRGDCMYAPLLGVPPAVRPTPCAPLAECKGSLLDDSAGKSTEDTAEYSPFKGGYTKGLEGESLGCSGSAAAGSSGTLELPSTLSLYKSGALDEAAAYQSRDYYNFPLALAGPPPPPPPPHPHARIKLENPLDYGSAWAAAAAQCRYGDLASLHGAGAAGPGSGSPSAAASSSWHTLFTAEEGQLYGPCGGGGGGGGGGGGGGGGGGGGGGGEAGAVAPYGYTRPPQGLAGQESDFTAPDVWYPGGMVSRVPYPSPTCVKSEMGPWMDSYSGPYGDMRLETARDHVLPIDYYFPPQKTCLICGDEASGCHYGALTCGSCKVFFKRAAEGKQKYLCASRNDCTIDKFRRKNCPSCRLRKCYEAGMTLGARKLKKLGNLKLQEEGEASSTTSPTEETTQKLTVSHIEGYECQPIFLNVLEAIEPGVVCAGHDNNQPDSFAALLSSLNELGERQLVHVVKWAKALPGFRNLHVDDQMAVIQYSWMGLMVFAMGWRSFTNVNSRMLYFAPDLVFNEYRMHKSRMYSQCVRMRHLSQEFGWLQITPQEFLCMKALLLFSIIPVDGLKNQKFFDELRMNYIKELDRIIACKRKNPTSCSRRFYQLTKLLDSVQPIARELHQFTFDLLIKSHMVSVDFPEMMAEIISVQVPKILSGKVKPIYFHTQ

The nature of assay [17]: ATG_Hpa5_TRANS: Attagene TRANS-FACTORIAL HepG2 Assay for human GAL4-Hpa5 Hepatocyte Transcription Factor Basal Promoter (AID 2282975; active = hit-call score of the fitted dose curve at least 0.9, where 1 is the maximum;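 note: hits are increases in reporter mRNA over DMSO baseline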). The conditions noted are these: HepG2 Attagene GAL4-Hpa5 transcription reporter. In a few lines: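 Basal-promoter GAL4 background control within the HepG2 trans-factorial panel of transiently transfected reporter units. Reporter mRNA is measured 24 h after dosing by RT-PCR and capillary electrophoresis, fitted for gain of signal versus DMSO.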

Steroid hormone receptor ERR1 (Homo sapiens), sequence (P11474 whole entry, looked up, the tested form may be a part): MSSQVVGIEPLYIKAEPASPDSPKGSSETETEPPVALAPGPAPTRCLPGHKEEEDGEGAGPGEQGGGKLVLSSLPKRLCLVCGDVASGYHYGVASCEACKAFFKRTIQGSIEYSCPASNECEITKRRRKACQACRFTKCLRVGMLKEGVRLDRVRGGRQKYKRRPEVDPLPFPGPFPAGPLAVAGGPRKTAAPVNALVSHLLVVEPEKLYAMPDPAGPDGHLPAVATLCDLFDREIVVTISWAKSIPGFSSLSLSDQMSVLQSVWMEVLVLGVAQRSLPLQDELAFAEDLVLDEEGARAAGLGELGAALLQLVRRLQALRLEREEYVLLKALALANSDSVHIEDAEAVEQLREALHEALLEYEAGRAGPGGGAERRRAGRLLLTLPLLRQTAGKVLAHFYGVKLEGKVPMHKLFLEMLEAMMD
Nuclear receptor subfamily 1 group I member 3 (Homo sapiens), sequence (Q14994 whole entry, looked up, the tested form may be a part): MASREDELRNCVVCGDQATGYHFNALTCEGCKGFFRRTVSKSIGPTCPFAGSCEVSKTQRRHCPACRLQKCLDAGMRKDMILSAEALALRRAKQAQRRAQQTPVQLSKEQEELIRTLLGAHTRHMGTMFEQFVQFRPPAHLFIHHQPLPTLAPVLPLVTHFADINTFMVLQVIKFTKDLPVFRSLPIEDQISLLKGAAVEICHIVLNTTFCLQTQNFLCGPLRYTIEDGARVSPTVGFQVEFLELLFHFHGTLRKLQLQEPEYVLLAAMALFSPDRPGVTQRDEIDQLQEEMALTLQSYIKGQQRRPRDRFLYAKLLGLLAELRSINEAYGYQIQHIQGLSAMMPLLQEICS
Estrogen receptor (Homo sapiens), sequence (P03372 whole entry, looked up, the tested form may be a part): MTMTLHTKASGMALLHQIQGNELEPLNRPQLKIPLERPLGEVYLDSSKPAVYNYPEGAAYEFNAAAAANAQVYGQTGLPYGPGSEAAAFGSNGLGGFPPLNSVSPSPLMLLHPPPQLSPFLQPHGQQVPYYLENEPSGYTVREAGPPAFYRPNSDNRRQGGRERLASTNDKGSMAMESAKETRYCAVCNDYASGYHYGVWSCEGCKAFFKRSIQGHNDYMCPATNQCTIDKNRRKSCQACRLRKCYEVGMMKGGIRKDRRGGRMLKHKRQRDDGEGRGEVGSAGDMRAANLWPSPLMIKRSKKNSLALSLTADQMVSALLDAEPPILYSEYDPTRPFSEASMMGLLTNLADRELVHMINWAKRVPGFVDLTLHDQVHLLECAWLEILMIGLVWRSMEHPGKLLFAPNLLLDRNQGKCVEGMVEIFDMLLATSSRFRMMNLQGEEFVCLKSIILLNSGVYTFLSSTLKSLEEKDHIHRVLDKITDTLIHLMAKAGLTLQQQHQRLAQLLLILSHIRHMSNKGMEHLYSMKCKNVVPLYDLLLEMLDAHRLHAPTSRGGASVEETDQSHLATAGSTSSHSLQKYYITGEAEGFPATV

`CCCCNC(=O)n1c(NC(=O)OC)nc2ccccc21`: the outcome in [1], in [2], in assay [3], in assay [4], in assay [5] and in assay [6] was inactive. Besides, the molecule was called inactive in assay [7], in assay [8], in assay [9], in assay [10], in [11] and in assay [12]. Also, the result in assay [13] and in assay [14] was inactive.

On to `COc1cnc(OC)n2nc(NS(=O)(=O)c3c(OCC(F)F)cccc3C(F)(F)F)nc12`, for which the call in [1], in [3], in assay [4], in assay [5], in [7] and in assay [8] was inactive. In addition, the result in [9], in [10], in [12], in [13], in assay [15] and in assay [14] was inactive. The AC50 in [2] was 22 µM (active) and 16.4 µM (active).

As for `CCCC1COC(Cn2cncn2)(c2ccc(Cl)cc2Cl)O1` (stereo not drawn), the molecule was classed as inactive in [1], in [3], in assay [4], in assay [5], in assay [7] and in [8]. The molecule was classed as inactive in [9], in [10], in [11], in assay [12], in assay [14] and in [16]. Also, the molecule was classed as inactive in assay [17]. In addition, the AC50 in assay [2] is 4.09 µM (active) and 85 µM (active); in assay [11], 7.99 µM (active).

As to `CO/C=C(/C(=O)OC)c1ccccc1Oc1cc(Oc2ccccc2C#N)ncn1`, the molecule was called inactive in [1], in assay [3], in assay [4], in assay [5], in [7] and in assay [8]. Besides, the molecule was called inactive in assay [9], in assay [10], in assay [12], in assay [13], in assay [15] and in assay [14]. In addition, the result in [16] and in assay [17] was inactive. Besides, the AC50 in [2] was 526 nM (active) [middle of 6 runs].

Turning to `CON(C)C(=O)Nc1ccc(Cl)c(Cl)c1`, the molecule was called inactive in [1], in assay [3], in [4], in [5], in [7] and in assay [8]. In addition, the result in assay [9], in assay [10], in assay [11], in [12], in assay [13] and in assay [15] was inactive. The outcome in [14] was inactive. Besides, the AC50 was 26.7 µM (active) [middle of 4 runs] in [2]; 28.7 µM (active) and 35.7 µM (active) and 23.4 µM (active) in [11].

For the molecule `CCCN(CCC)c1c([N+](=O)[O-])cc(S(N)(=O)=O)cc1[N+](=O)[O-]`, the molecule was classed as inactive in assay [1], in assay [3], in assay [4], in assay [5], in assay [7] and in assay [8]. The molecule was called inactive in assay [9], in [10], in assay [11], in assay [12], in assay [13] and in assay [15]. For the same molecule, the molecule was called inactive in assay [14] and in assay [17]. For the same molecule, the AC50 in assay [2] is 302 nM (active) and 134 nM (active) and 567 nM (active); in assay [11], 915 nM (active) and 1.14 µM (active).

`CC(C)Oc1cc(-n2nc(C(C)(C)C)oc2=O)c(Cl)cc1Cl`: the result in assay [1], in assay [3], in assay [4], in assay [5], in assay [7] and in [8] was inactive. Also, the molecule was called inactive in assay [9], in [10], in assay [12], in assay [13], in assay [14] and in [16]. For the same molecule, the molecule was called inactive in [17]. Besides, the AC50 was 284 nM (active) in assay [2] and 0.667 µM (active) in assay [11].

For orientation: AC50 means the midpoint of the concentration-response curve, whichever way the signal moves.
